Most compounds without a hit are left out; they make up all but 0.47% or so of the library.
AID inhibitor: blocks human AID cytidine deaminase activity; Q9GZX7; AID deamination FRET fluorescence, UDG-coupled, 4 h; Potency, µM (titrated, usually from 115 µM), actives largely listed as inhibitors; 91,000 tested, 0.32% active; note: nearly all actives have a fitted effect of over 25% in size
Target sequence (Q9GZX7 whole entry, looked up): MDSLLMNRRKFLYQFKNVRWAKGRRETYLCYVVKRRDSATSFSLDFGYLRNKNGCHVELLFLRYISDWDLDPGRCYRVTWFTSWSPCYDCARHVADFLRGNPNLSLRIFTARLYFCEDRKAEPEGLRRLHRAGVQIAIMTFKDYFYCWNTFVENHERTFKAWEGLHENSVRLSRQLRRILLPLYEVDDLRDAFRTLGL
UDG counterscr: counter-screen for AID inhibitors: uracil-DNA glycosylase inhibition; FRET deamination/UDG coupled assay, UDG read, 4 h; Potency, µM (doses to about 115 µM), usual class: inhibitors; 91,000 tested, 0.14% active; AID 1347430; note: nearly all actives have a fitted effect of over 65% in size
Each line names hits and unclear results; the compound was inactive in the other large screens. Calls come from the whole dose curve; as a rule, active = well fitted curve in the direction sought with a large enough effect; inconclusive = small, poorly fitted or top-dose-only effect, or another doubt; inactive = no such curve, though single readings can be large; an effect the other way counts as inactive or inconclusive.

COC(=O)C(C#N)c1nc2ccccc2nc1NC1CC1 (centres undefined)	none
CCOC(=O)c1[nH]c(C)c(CNCCc2ccc(OC)c(OC)c2)c1C	none
Fc1cccc(C=Nc2cccc3c(N=Cc4cccc(F)c4)cccc23)c1	none
CC(O)CNc1nc(-c2ccco2)c2c(c1C#N)CCCC2 (centres undefined)	none
Cc1ccc(Cl)cc1N1CCN(C(=O)c2cc3ccc4cccnc4c3[nH]2)CC1	AID inhibitor 22µM
Cc1ccc(C)c(N2CCN(CCCNC(=O)c3cnn(-c4ccc(F)cc4)c3C3CCN(C(=O)OC(C)(C)C)CC3)CC2)c1	AID inhibitor 28µM
O=C(O)c1cc([N+](=O)[O-])ccc1OC(F)F	none
Cc1ccc(C)c(NCc2ccccn2)c1	none
O=C(O)c1ccc(Nc2nc(-c3ccc(Cl)cc3)cs2)cc1O	AID inhibitor 79µM
O=C(O)c1ccc(-c2ccc(Cc3ccc(-c4ccc(C(=O)O)cc4)o3)o2)cc1	none
Cc1cc(-n2c(C)nc3ccccc3c2=O)ccc1NC(=O)c1ccccc1[N+](=O)[O-]	none
O=C(CN1CCN(c2ccccn2)CC1)N1N=C(c2cc3ccccc3o2)CC1c1ccco1 (centres undefined)	none
O=c1cc(CSc2nnc(NC3CC3)s2)c2ccc(O)cc2o1	none
Cc1ccc(C)c(N2CCN(CCCNC(=O)c3cnn(-c4cccc(Cl)c4)c3C3CCN(C(=O)OC(C)(C)C)CC3)CC2)c1	AID inhibitor 35µM
Clc1ccc(N=Cc2ccc3ccccc3c2)cc1Cl	none
O=C(Cn1nc(Cc2cccnc2)c2ccccc2c1=O)N1CCN(c2ccc(F)cc2)CC1	none
Cc1ccc(-n2ncc(C(=O)NCCc3ccccc3)c2C2CCN(C(=O)OC(C)(C)C)CC2)c(C)c1	AID inhibitor 25µM
CCN1CCN(CCCNC(=O)c2cnn(-c3ccc(C)cc3)c2C2CCN(C(=O)OC(C)(C)C)CC2)CC1	none
O=C(O)c1cc(-c2ccco2)nc2c(Cl)cccc12	none
O=C(c1cc2ccc3cccnc3c2[nH]1)N1CCN(c2ccc(Cl)cc2)CC1	none
CC(C)(C)OC(=O)N1CCC(c2c(C(=O)NCCc3ccccc3)cnn2-c2ccc(F)cc2F)CC1	AID inhibitor inconclusive
Cc1oc(-c2ccccc2Cl)nc1CS(=O)(=O)CC(=O)NC(C)CCc1ccccc1 (centres undefined)	AID inhibitor 20µM
CCOC(=O)C(C#N)=C1SC(C(=O)OCC)C(C(=O)OCC)S1 (centres undefined)	none
CS(=O)(=O)c1ccc(C(=O)CSc2ccc(F)cc2)cc1	none
Cc1ccc(Cl)cc1N(C)C(=O)c1cnc(N2CCOCC2)c2ccccc12	none
CN1CCN(CCNC(=O)c2cnn(-c3cccc(Cl)c3)c2C2CCN(C(=O)OC(C)(C)C)CC2)CC1	none
O=C(O)c1cc(Nc2nc(-c3ccccc3)cs2)ccc1O	AID inhibitor inconclusive
N#Cc1c(N2CCN(C(=O)C(=O)N3CCCC3)CC2)nc(-c2ccco2)c2c1CCCC2	none
Cc1cccc(Cn2c(=O)n3nc(-c4ccccc4)nc3c3ccccc32)c1	AID inhibitor 79µM
Cc1nn2c(=O)cc(COC(=O)c3ccc(NC(=O)C4CCCCC4)cc3)nc2s1	AID inhibitor 45µM
C=Cc1ccc(Cn2c(=O)n(-c3ccccc3C)c(=O)c3c4c(sc32)CN(C(C)=O)CC4)cc1	AID inhibitor inconclusive
CCCN(C(=O)Cc1nc(-c2ccc(OC)cc2)no1)c1ccccc1C	AID inhibitor inconclusive
CSC1=N/C(=C\c2ccc(-c3cccc(Cl)c3)o2)C(=O)S1	none
O=c1n(Cc2cccc(F)c2)c2ccccc2c2nc(-c3ccccc3)nn12	none
N#Cc1cccc(C(=O)Nc2ccc(Cl)c(C(F)(F)F)c2)c1	none
CCOC(=O)C1C(=O)C=C(/C=C/c2ccco2)CC1c1ccccc1 (centres undefined)	none
CC(=O)N1CCc2c(sc3c2c(=O)n(-c2ccccc2Cl)c(=O)n3Cc2cccc(C)c2)C1	AID inhibitor 35µM, UDG counterscr inconclusive
CCCN(C(=O)CCc1nc(-c2ccc(OC)cc2)no1)c1ccccc1F	AID inhibitor 40µM
Cc1cc(-n2c(C)nc3ccccc3c2=O)ccc1NC(=O)c1cccc([N+](=O)[O-])c1C	UDG counterscr 89µM
O=S(CCc1ccncc1)Cc1ccc2c3c(cccc13)CC2 (centres undefined)	none
Cc1ccc(-c2cnc(-c3ccccc3C(=O)OCC(=O)NCCC#N)o2)cc1	none
CCOc1cc(/C=C/c2ncc(C(=O)O)s2)cc(Cl)c1OC	none
Oc1ccc(N=Cc2ccc3ccccc3c2)cc1	AID inhibitor 14µM, UDG counterscr inconclusive
O=C(C1=Cc2sc3c(c2CS1)CCCC3)N1CCCCC1	none
Cc1ccc(Cl)cc1N1CCN(C(=O)c2cnc(N3CCOCC3)c3ccccc23)CC1	AID inhibitor 22µM, UDG counterscr inconclusive
CCc1nn2c(=O)cc(COC(=O)c3ccc(NC(=O)C4CCCCC4)cc3)nc2s1	none
Cc1ccc(C)c(N2CCN(C(=O)Cn3nc(Cc4cccnc4)c4ccccc4c3=O)CC2)c1	AID inhibitor 71µM
